From PubChem
D1 antagonist – Antagonist of Human D 1 Dopamine Receptor: qHTS; HEK293 TREx D1 cells, calcium flux, dopamine EC80; active compounds read low; activity change, negative = inhibition, % at 10 µM; hit rate 3.2% among 360,000; AID 504652, 2011; in the data active means activity change below about -30%
Target sequence (P21728 whole entry, looked up): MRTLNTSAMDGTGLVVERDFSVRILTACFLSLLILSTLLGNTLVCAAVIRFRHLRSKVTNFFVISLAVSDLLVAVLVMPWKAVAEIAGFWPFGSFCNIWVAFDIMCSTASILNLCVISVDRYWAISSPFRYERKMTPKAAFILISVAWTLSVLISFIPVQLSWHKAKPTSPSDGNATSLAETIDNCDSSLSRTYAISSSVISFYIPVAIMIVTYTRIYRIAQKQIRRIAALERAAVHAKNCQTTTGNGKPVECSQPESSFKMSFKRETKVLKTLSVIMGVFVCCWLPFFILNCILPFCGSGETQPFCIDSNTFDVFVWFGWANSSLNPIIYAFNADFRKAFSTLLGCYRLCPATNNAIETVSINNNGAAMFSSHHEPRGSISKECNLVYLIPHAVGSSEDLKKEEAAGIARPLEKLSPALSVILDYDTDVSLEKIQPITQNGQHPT
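Antagonism measured as reduced calcium response to an EC80 dopamine addition following 180 s compound pre-read; cells were inducible HEK293 Trex D1 plated overnight at 30 C, read kinetically at 1 cycle/sec.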
TRHR enhancer – qHTS for Small Molecule Agonists and Allosteric Enhancers of Human TRH Receptor: Primary Screen for Enhancers; Thyrotropin-releasing hormone receptor (Homo sapiens), P34981; TRHR cells, fluo-8 calcium fluorescence, EC20 TRH enhancement; enhancement, % at 2 µM; hit rate 0.66% among 360,000; AID 493056, 2011; in the data active means enhancement above about 30%
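Enhancer read-out: after compound pinning and an initial kinetic agonist-mode read, an EC20 of TRH (10 nM final) was injected and fluo-8 calcium signal (Ex 480/Em 530) followed at 1 s/cycle for 100 cycles in TRHR-expressing cells.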
D1 ag – Allosteric Agonists of the Human D1 Dopamine Receptor: qHTS | HEK293 T-REx D1 cells, calcium flux, agonist mode | activation, % at 2 µM | hit rate 1% among 360,000 | AID 504660, 2011
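Tetracycline-induced HEK293 TREx D1 cells, force-coupled to calcium signalling, were dye-loaded with a no-wash calcium kit. Compound was pin-added after a 10 s baseline. Fluorescence was read kinetically at 1 cycle/s for 180 s, with calcium rises flagged as agonism.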
D1 PAM – Potentiators of Human D1 Dopamine Receptor: qHTS; potentiation, % at 10 µM; D(1A) dopamine receptor (Homo sapiens), P21728; hit rate 0.036% among 360,000; HEK293 TREx D1 cells, calcium flux, dopamine EC20 potentiation; AID 504651, 2011; in the data active means potentiation above about 30%
TRHR ag – qHTS for Small Molecule Agonists and Allosteric Enhancers of Human TRH Receptor: Primary Screen for Agonists; activation, % at 2 µM; AID 493084, 2011; hit rate 0.18% among 360,000; TRHR cells, calcium flux fluo-8, FDSS agonist mode; Thyrotropin-releasing hormone receptor (Homo sapiens), P34981
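Read-out: compound-evoked intracellular calcium rise in TRHR cells, fluo-8 dye, kinetic FDSS fluorescence at 1 s/cycle following a 10-cycle baseline. Cells cultured overnight before dye loading (30 min–1.5 h, RT).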
Of the large screens only hits and unclear results are named; the others gave an inactive call; ! = not active in a repeat. The list is not random: actives were taken first. Their share in the collection is about 4.6%. Unless noted, no stated cut-off is given here; in the data, active means activation above about 30%; inactive means the rest.

CCN(C(=O)COC(=O)c1ccccc1NCCO)c1cccc2ccccc12	D1 antagonist -43
C/C(=N\NC(=O)Cc1ccc(Cl)cc1)c1ccccc1O	D1 antagonist -35.8
COc1cccc(/C=C/C(=O)OCC(=O)NCC2CCCO2)c1OC (stereo unspecified)	D1 antagonist -34
Cc1ccsc1/C=C/c1n[nH]c(=O)c(C#N)c1C	D1 antagonist -33
CCc1nnc(NC(=O)C2(C)COC(c3ccccc3)OC2)s1 (stereo unspecified)	none
CN(C1CCCC1)C1CCN(C(=O)CNC(=O)/C=C/c2ccccc2)CC1	none
COc1ccc(-n2nnnc2SCC(=O)NC2CCCC2)cc1OC	none
CS(=O)(=O)c1ccc(Cl)c(NC(=O)COC(=O)/C=C/c2cnc3ccccc3n2)c1	none
O=C(Cc1ccc(F)cc1)N1CCN(c2ccc([N+](=O)[O-])cc2)CC1	D1 antagonist -55
C=CCn1c(CCCOc2ccc(Cl)cc2Cl)n[nH]c1=S	D1 antagonist -45.8
COc1cccc(CNc2nnnn2C)c1OC	none
CNS(=O)(=O)c1cccc(C(=O)OCC(=O)c2cc(C)n(-c3ccc4c(c3)OCO4)c2C)c1	D1 antagonist -39
O=C(C1=C(O)C(=O)N(CC2CCCO2)C1c1cccnc1)c1ccco1 (stereo unspecified)	D1 antagonist -30
CC(OC(=O)C1CCN(c2ccc(C(F)(F)F)cn2)CC1)C(=O)Nc1ccc(S(N)(=O)=O)cc1 (stereo unspecified)	none
Cc1ccc(/C=N/N(C)C2=NS(=O)(=O)c3ccccc32)o1	D1 antagonist -43
Cc1ccc(NN2C(=O)C=C(c3ccc(Cl)cc3)C2=O)cc1	D1 antagonist -39
COc1cc(CN(C(=O)COc2ccc(Br)cc2)c2ccccn2)cc(OC)c1OC	none
Cc1ccc(-c2cc(-c3c(C)nn(C)c(=O)c3N)[nH]n2)cc1	none
C=CCNC(=S)NNC(=O)c1ccccc1	TRHR enhancer 39
CCSc1ncc(/C=N/Nc2ccc([N+](=O)[O-])cc2)n1C	D1 ag 37.2
O=C(N/N=C/c1sc(N2CCOCC2)nc1-c1ccccc1)c1ccccc1Cl	none
CCC(Sc1nc2ccncc2[nH]1)C(=O)Nc1cc(Cl)ccc1C (stereo unspecified)	D1 antagonist -44!
Cc1cccc(-n2ncc3c(NCCN4CCOCC4)ncnc32)c1	none
O=C(c1ccccc1)N1CCC(CC2CC(c3cccc(Br)c3)=NO2)(C(=O)NCC2CCCCC2)CC1 (stereo unspecified)	D1 antagonist -53
CCOc1ccccc1C(=O)N(Cc1ccco1)Cc1ccccc1F	none
CC(C)c1ccc(NC(=O)NCc2ccccn2)cc1	D1 antagonist -34
CCOC(=O)c1ccccc1NC(=O)c1cnc(N2CCOCC2)c2ccccc12	none
Cc1nnc(-c2ccccc2)nc1N1CCOCC1	none
Cc1ccsc1C1C(C#N)=C(N)N(N(C)C)C2=C1C(=O)CCC2 (stereo unspecified)	D1 antagonist -35.4
CCCn1c(SCC(=O)Nc2ccc(OC)cc2[N+](=O)[O-])n[nH]c1=O	D1 antagonist -45.6
O=C(Nc1cccc(Cl)c1)Nc1cccc(Cl)c1	D1 antagonist -49
Cc1ccc(NC(=O)Cn2c(=O)n(Cc3nc(-c4ccccc4)no3)c(=O)c3cc4c(cc32)OCO4)c(C)c1	none
O=c1[nH]ncc2c3ccccc3n(Cc3ccc(F)cc3)c12	none
NC1=NC[C@H](Cc2ccccc2)N1CCc1cccc(F)c1	D1 antagonist -37.1
CN1C(=O)/C(=C/c2coc3ccc(O)cc3c2=O)SC1=S	none
CCCNC(=S)Nc1ccc(Oc2ccccc2)cc1	none
O=C(CCc1nc2ccccc2c(=O)[nH]1)NCc1ccccn1	D1 antagonist -30
Cc1ccc(CNc2nnc(C)c3nnn(Cc4ccc(F)cc4)c23)cc1	none
COc1ccc(-c2nc(C(=O)O)cs2)cc1OC	D1 antagonist -36
COC(=O)c1ccc(/C=N/NC(=O)C(=O)NCC2CCCO2)cc1 (stereo unspecified)	none
CC(C)(C)c1nnc2sc(SCC(=O)N3CCc4ccccc43)nn2c1=O	none
Cc1c(O)c(S(=O)c2ccccc2)c(=O)n(-c2ccccc2)c1-c1ccccc1 (stereo unspecified)	TRHR enhancer 32
Cc1ccc(CNC(=O)c2sc3nc(-c4ccccc4)cn3c2C)cc1	none
O=C(CSc1ncn[nH]1)Nc1ccc(Br)cc1F	D1 antagonist -36
O=C(Nc1cccnc1)c1ccc(Cl)c(S(=O)(=O)N2CCCC2)c1	none
COc1ccccc1N(CC(=O)NCCSc1ccccc1)S(C)(=O)=O	none
OCCN1CCN(c2nc(NCc3ccco3)c3ccccc3n2)CC1	none
O=C(Cc1ccc(Cl)cc1Cl)NCc1cccnc1	D1 antagonist -41
O=S1(=O)N=C(N=Nc2c(O)[nH]c3ccccc23)c2ccccc21	D1 antagonist -33.8
C=CCOc1ccc(CN(C)C(=O)CNC(=O)c2ccc(-c3ccccc3)cc2)cc1	D1 ag 34.5
N#Cc1cc2c(nc1SCc1cccc(Cl)c1)CCCCC2	D1 antagonist -39
COC(=O)CN(c1cc(C(F)(F)F)ccc1Cl)S(C)(=O)=O	D1 antagonist -39
COC(=O)c1c(C)c[nH]c1C	none
COc1ccc(-c2cc(C(F)(F)F)nc(NCc3ccc(F)cc3)n2)cc1	none
COc1ccc([N+](=O)[O-])cc1N(CC(O)CN1CCCCC1)S(=O)(=O)c1ccccc1 (stereo unspecified)	none
O=C(c1ccc(CS(=O)c2ccccc2Cl)o1)N1CCN(c2ccccn2)CC1 (stereo unspecified)	D1 antagonist -36
COc1ccc(-c2cc(C(=O)Nc3c(C)nn(Cc4ccccc4Cl)c3C)no2)cc1OC	D1 antagonist -40
Cc1cccc(OCCC(=O)Nc2ccc(N3CCOCC3)cc2N2CCOCC2)c1	none
COc1ccc(N(C(=O)c2ccncc2)S(=O)(=O)c2ccc(OC)c(OC)c2)cc1	none
CCOc1ccc(C2CC(c3ccccc3C)n3ncnc3N2)cc1 (stereo unspecified)	D1 antagonist -40 (no result: D1 PAM)
Cc1ccc(S(=O)(=O)c2nnn3c2nc(NCc2ccc(F)cc2)c2sccc23)cc1C	none
CCc1ccccc1NC(=S)N1CCNC(=O)C1CC(=O)OC (stereo unspecified)	none
